Data on 14 compounds can be found in PubChem BioAssay (NCI).

Compounds without any hit were thinned out: in the full panel of roughly 83,000, 20% have a hit.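 Single-dose data. Exposure time 48 hours. Values below 10 considered active.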 Unmarked numbers belong to inactive results. The source made the active and inactive calls.

Among the test systems are SR leukemia; RPMI-8226 leukemia; OVCAR-8 ovarian; OVCAR-5 ovarian; OVCAR-4 ovarian; SK-OV-3 ovarian; IGROV1 ovarian; OVCAR-3 ovarian; NCI/ADR-RES ovarian; HS 578T breast.
Holding throughout (experiment): NCI-60 one-dose screen, 48 h (100 = growth as untreated, 0 = no growth, -100 = all killed)
Holding throughout (conditions): 10 µM unless noted

Regarding `COc1ccc(-c2nn(Cc3ccccc3)c3c2-c2oncc2CC3)cc1OC`, the growth is 63.2% with SR leukemia; 98.5% in the test on RPMI-8226 leukemia; 89% with OVCAR-8 ovarian; 103% in the test on OVCAR-5 ovarian; 86.8% in the test with OVCAR-4 ovarian; 137% in the test on SK-OV-3 ovarian. Moreover, the values for the growth with IGROV1 ovarian, in the test with OVCAR-3 ovarian and with NCI/ADR-RES ovarian were 124%, 113% and 82.6%, respectively.

Consider `C=C(C)[C@@H]1CC[C@]2(C=O)CC[C@]3(C)[C@H](CC[C@@H]4[C@@]5(C)CCCNC(C)(C)[C@@H]5CC[C@]43C)[C@@H]12`, for which the growth was -31.4% (active) in the test on SR leukemia; 12.3% in the test on RPMI-8226 leukemia; 90.9% in the test with OVCAR-8 ovarian; 93.3% in the test with OVCAR-5 ovarian; 82.3% in the test with OVCAR-4 ovarian; 106% with SK-OV-3 ovarian. The growth is 50.8% with IGROV1 ovarian, 77.5% in the test with OVCAR-3 ovarian, 89.1% with HS 578T breast and 85.3% in the test with NCI/ADR-RES ovarian.

As to `CCCCc1ccc(Nc2nnc(SCC(=O)NC(=O)NCC)s2)cc1`, the growth with SR leukemia was 9.38% (active); in the test with RPMI-8226 leukemia, 85%; in the test on OVCAR-8 ovarian, 74.1%; with OVCAR-5 ovarian it was 96.8%; with OVCAR-4 ovarian it was 104%; in the test on SK-OV-3 ovarian, 195%. For the same compound, the growth in the test on OVCAR-3 ovarian is 104%; with HS 578T breast, 60.6%; with NCI/ADR-RES ovarian it was 103%.

`CC[N+](CC)(CCCC(C)[N+]1(Cc2ccccc2)C(C)=CC=C1C)Cc1ccccc1` (centres undefined): the growth in the test on SR leukemia is 90.1%; in the test with RPMI-8226 leukemia it was 33.6%; in the test on OVCAR-8 ovarian, 101%; in the test on OVCAR-5 ovarian, 88.1%; in the test with OVCAR-4 ovarian it was 62.1%; in the test on SK-OV-3 ovarian, 101%. In addition, the growth in the test with IGROV1 ovarian was 62.4%; with OVCAR-3 ovarian it was 64%; with NCI/ADR-RES ovarian it was 97.7%.

Take `CN(C)c1ccc(-c2c(C#N)c(N)n3nc(N)c(C#N)c3c2C#N)cc1`: the growth in the test with SR leukemia was 62.1%; in the test on RPMI-8226 leukemia, 32.2%; in the test on OVCAR-8 ovarian it was 83.7%; with OVCAR-5 ovarian, 63.7%; in the test with OVCAR-4 ovarian it was 101%; in the test with SK-OV-3 ovarian, 71.3%. For the same compound, the growth with IGROV1 ovarian was 55.7%; in the test with OVCAR-3 ovarian, 85.3%; with HS 578T breast it was 93.2%; with NCI/ADR-RES ovarian, 90.4%.

For `FC(F)(F)c1cccc(Nc2ccccc2)c1`, the growth was 88.2% with SR leukemia; 104% with RPMI-8226 leukemia; 101% with OVCAR-8 ovarian; 95.4% in the test on OVCAR-5 ovarian; 108% in the test on OVCAR-4 ovarian; 119% in the test with SK-OV-3 ovarian. The growth in the test with IGROV1 ovarian was 102%; in the test with OVCAR-3 ovarian it was 118%; with HS 578T breast, 105%; with NCI/ADR-RES ovarian it was 96.2%.

Consider `COC(=O)C1=C(C(=O)ONCCN(C)C)C2C=CC1(C(Cc1ccccc1)Nc1ccc(F)cc1)O2` (centres undefined), for which the growth with SR leukemia is 10.7%; with RPMI-8226 leukemia it was 71.2%; in the test with OVCAR-8 ovarian, 97.7%; with OVCAR-5 ovarian it was 100%; with OVCAR-4 ovarian, 94.5%; with SK-OV-3 ovarian, 104%. Further, the growth in the test with IGROV1 ovarian was 92.4%; with OVCAR-3 ovarian it was 39.9%; with HS 578T breast, 125%; in the test with NCI/ADR-RES ovarian it was 102%.

Regarding `CC(C)(O)C1CCCN1C(=O)c1ccccc1I` (centres undefined), the growth with SR leukemia is 106%; with RPMI-8226 leukemia, 92.6%; with OVCAR-8 ovarian it was 109%; in the test with OVCAR-5 ovarian it was 87.3%; in the test on OVCAR-4 ovarian, 25.4%; in the test with SK-OV-3 ovarian, 89.8%. Besides, the growth in the test with OVCAR-3 ovarian was 92.5%; with HS 578T breast, 85.7%; in the test on NCI/ADR-RES ovarian, 87.8%.

Turning to `COc1ccc(C2CC(c3cccc(Nc4ccncc4)c3)=NN2c2ccccc2)cc1` (centres undefined), the growth is 2.73% (active) in the test with SR leukemia; -6.86% (active) with RPMI-8226 leukemia; 20.5% in the test with OVCAR-8 ovarian; 79.7% with OVCAR-5 ovarian; 51.8% with OVCAR-4 ovarian; 67.7% in the test with SK-OV-3 ovarian. Besides, the growth was 43.7% in the test with IGROV1 ovarian, 61.3% with OVCAR-3 ovarian, 68.5% with HS 578T breast and 69.9% with NCI/ADR-RES ovarian.

Regarding `O=S(=O)(O)c1cc(O)c2c(N=Nc3ccc(Nc4ccccc4)c4c(S(=O)(=O)O)cccc34)cc(S(=O)(=O)O)cc2c1`, the growth was 111% with SR leukemia; 109% with RPMI-8226 leukemia; 97% in the test on OVCAR-8 ovarian; 105% in the test with OVCAR-5 ovarian; 113% with OVCAR-4 ovarian; 104% with SK-OV-3 ovarian. For the same compound, the growth in the test with OVCAR-3 ovarian was 107%; with HS 578T breast it was 101%; in the test with NCI/ADR-RES ovarian it was 102%.

Turning to `Clc1nc(Cl)c2ncn(CCOCCn3cnc4c(Cl)nc(Cl)nc43)c2n1`, the growth was -75.9% (active) with SR leukemia; -52.8% (active) in the test with RPMI-8226 leukemia; -83.2% (active) in the test on OVCAR-8 ovarian; -85% (active) in the test on OVCAR-5 ovarian; -86.1% (active) with OVCAR-4 ovarian; -98.3% (active) in the test with SK-OV-3 ovarian. For the same compound, the growth was -95.6% (active) with IGROV1 ovarian, -97.4% (active) in the test with OVCAR-3 ovarian, -42.5% (active) with HS 578T breast and -56% (active) in the test on NCI/ADR-RES ovarian.

For `C#CCn1cc(C=C2C(=O)NC(=S)NC2=O)c2cc(Cl)ccc21`, the growth was 4.92% (active) with SR leukemia; -14.9% (active) in the test with RPMI-8226 leukemia; 12.1% in the test on OVCAR-8 ovarian; 56.9% in the test on OVCAR-5 ovarian; 56.1% in the test on OVCAR-4 ovarian; 81.7% in the test with SK-OV-3 ovarian. Moreover, the growth with OVCAR-3 ovarian is -36.4% (active); with HS 578T breast, -0.874% (active); with NCI/ADR-RES ovarian it was 19.5%.

Regarding `Clc1ccc(N2N=C(c3cccc(Nc4ccncc4)c3)CC2c2ccccc2)cc1` (centres undefined), the growth in the test with SR leukemia was 51.7%; with RPMI-8226 leukemia, 92.7%; in the test on OVCAR-8 ovarian it was 94.5%; in the test on OVCAR-5 ovarian, 90%; with OVCAR-4 ovarian, 88.9%; with SK-OV-3 ovarian, 87.6%. In addition, the growth is 92.9% in the test with IGROV1 ovarian, 97.1% with OVCAR-3 ovarian, 72.7% in the test on HS 578T breast and 101% in the test with NCI/ADR-RES ovarian.

For `Cc1cccc(Oc2ccc(Nc3ncnc4ccc(NC(=O)CNCCO)cc34)cc2Cl)c1`, the growth is 5.67% (active) with SR leukemia; 71.7% in the test on RPMI-8226 leukemia; 66.7% in the test with OVCAR-8 ovarian; 78.8% in the test on OVCAR-5 ovarian; 67.7% in the test with OVCAR-4 ovarian; 10.8% with SK-OV-3 ovarian. In addition, the growth with IGROV1 ovarian is 9.02% (active); in the test on OVCAR-3 ovarian, 49.7%; in the test on HS 578T breast, 83.5%; in the test on NCI/ADR-RES ovarian, 76.1%.
